DT40 TDP1 no CPT – qHTS for Inhibitors of human tyrosyl-DNA phosphodiesterase 1 (TDP1): qHTS in cells in absence of CPT. DT40 Tdp1-/- hTDP1 cells, no CPT, ATP luminescence, 48 h. AID 686978, 2013. Potency, µM (doses to about 46.2 µM), inactives show top-dose activity change, negative = growth inhibition, usual class: inhibitors. hit rate 15% among 420,000; further: potency means the concentration at half of the fitted maximal effect; on the % scale 0 is the no-effect control and ±100 the full control effect; nearly all actives have a fitted effect of over 55% in size
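DT40 Tdp1-/-;hTDP1 cells, no CPT (DMSO vehicle only), 400 cells/well; compounds pin-transferred; ≥48 hr, 37 °C; CellTiter-Glo 30 min RT dark, luminescence read.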
MCF10A rerep – A quantitative high throughput screen for small molecules that induce DNA re-replication in MCF 10a normal breast cells. MCF 10A DNA re-replication, Hoechst nuclear intensity, 48 h. Potency, µM (highest dose often 46.1 µM), inactives show at the highest dose activity, positive = re-replication, most hits filed as activators. hit rate 2.9% among 350,000. AID 624296, 2012; further: potency means the concentration at half of the fitted maximal effect; % of control where 0% means no effect; nearly all actives have a fitted effect of over 50% in size
Chronic BCR inh – qHTS Assay to Find Inhibitors of Chronic Active B-Cell Receptor Signaling | ABC-DLBCL IkBa-CBG/CBR reporter, luminescence ratio, 4 h | Potency, µM (series often up to 46.1 µM), without a hit: top-dose activity change, negative = inhibition, usual class: inhibitors | hit rate 0.05% among 340,000 | AID 493014, 2011; active means well fitted inhibition curve with a large enough effect in the signal ratio, with a control signal flat, not every such curve was filed as active; inconclusive means small, poorly fitted or top-dose-only effect, or effect the other way, or a change in a side signal; the % refers to the signal ratio;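 further: potency means the concentration at half of the fitted maximal effect; plate controls were basal doxycycline-induced cells for no effect and cells given 10 µM MG132 for full effect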
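TMD8 human ABC-DLBCL cells with doxycycline-inducible IκBα–green luciferase fusion and unfused red luciferase, in 0.5% FBS medium; compounds up to 46 uM, 4 h at 37C. Green/red luminescence ratio, filter-overlap corrected, fitted to concentration-response curves.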
TDP1 cell CPT – qHTS for Inhibitors of human tyrosyl-DNA phosphodiesterase 1 (TDP1): qHTS in cells in presence of CPT. chicken DT40 Tdp1-/-;hTDP1 cells + 20 nM CPT, ATP luminescence, 48 h. Potency, µM (top dose mostly 46.2 µM), inactives show top-dose activity change, negative = growth inhibition, most hits filed as inhibitors. AID 686979, 2013. hit rate 12% among 420,000; further: potency means the concentration at half of the fitted maximal effect; on the % scale 0 is the no-effect control and ±100 the full control effect; nearly all actives have a fitted effect of over 55% in size
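Chicken DT40 Tdp1-/- cells complemented with human TDP1, 400 cells/well, exposed to compounds plus 20 nM camptothecin for at least 48 h at 37 C; viability read as ATP content by CellTiter-Glo luminescence.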
SW480 rereplic – A quantitative high throughput screen for small molecules that induce DNA re-replication in SW480 colon adenocarcinoma cells; Potency, µM (series often up to 46.1 µM), inactives show at the highest dose re-replication activation, actives largely listed as activators; SW480 DNA re-replication, Hoechst DNA content imaging, 48 h; hit rate 1.8% among 340,000; further: potency means the concentration at half of the fitted maximal effect; % of control where 0% means no effect; nearly all actives have a fitted effect of over 55% in size
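Quantitative HTS format with DMSO vehicle controls; 48 hr drug incubation at 37 C, then 40 min Hoechst staining and scanning imager measurement at 405 nm excitation.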
IL1B secr inh – qHTS for Inhibitors of Inflammasome Signaling: IL-1-beta AlphaLISA Primary Screen; THP-1 LPS/ATP IL-1B secretion, AlphaLISA, 16 h; stronger effect = lower value; activity change, % at 57.5 µM; hit rate 4.7% among 360,000; AID 743279, 2014; in the data active means activity change below about -50%; inconclusive means mostly about -30% to -49%; further: on the % scale 0 is the no-effect control and ±100 the full control effect
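THP-1 cells pretreated 1 hr with compounds (up to 57.5 uM final), then stimulated with LPS (250 ng/mL final) plus ATP (1.25 mM final); secreted IL-1B measured by AlphaLISA after 16 hr, decreased signal indicating inhibition.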
An asterisk follows results filed as active; i = inactive; ? = inconclusive; nt = not tested or not shown; [ ] = another dose, or the depositor's remark. Rows were chosen to be rich in hits. Some 19% of all compounds tested hit in one or more screens of this group. Unless noted, the call rests on the fitted dose curve; in most records, active means well fitted curve in the direction sought with a large enough effect; inconclusive means small, poorly fitted or top-dose-only effect, or another doubt; inactive means no such curve, though single readings can be large; an effect the other way counts as inactive or inconclusive.

SMILES | DT40 TDP1 no CPT | MCF10A rerep | Chronic BCR inh | TDP1 cell CPT | SW480 rereplic | IL1B secr inh
Cc1ccc(NC(=O)C(=O)NCC2CCCN2S(=O)(=O)c2cccs2)cc1 (centres undefined) | ? | 25% | -2% | ? | 2% | -13
CC(=O)OC1CCC2C3CCc4cc(O)ccc4C3CCC12C (centres undefined) | ? | ? | nt | ? | ? | 31
Cc1c(C)c(C)c2[nH]c(-c3ccc4c(c3)OCO4)nc2c1C | 18µM* | ? | ? | ? | ? | -28
Nc1ccc(C(=O)N/N=C/c2cn(Cc3cccc(F)c3)c3ccccc23)cc1 | ? | 14% | ? | ? | -9% | i
COc1ccc(C(=O)C2CCCN(C(=O)c3noc4c3CCCC4)C2)c(C)c1 (centres undefined) | 21µM* | ? | 1% | ? | -31% | -23
Cn1c(Cl)nc2c1c(=O)n(Cc1cccc(Br)c1)c(=O)n2C | ? | -2% | ? | ? | -19% | -2
CC(C)Cn1c(N2CCN(CC(=O)Nc3ccc(Cl)cc3)CC2)nc2ccccc21 | 21µM* | 18% | -9% | ? | ? | -85*
Cc1cccc(C(=O)Nc2c(C#N)c(C)c(C)n2Cc2ccccc2)c1 | 16µM* | 0% | 8% | ? | 2% | -5
Cc1nn(-c2ccccc2)cc1/C=N/O | -3% | 1% | -1% | -12% | 2% | 1
O=C(Nc1ccccc1)c1cn(-c2ccccc2)nc1-c1ccccc1 | 16µM* | nt | nt | ? | nt | nt
O=C(C1CC(=O)N(C2CCCC2)C1)N1CCN(c2ccccc2)CC1 (centres undefined) | 0% | 3% | 6% | -6% | -15% | i
O=S(=O)(Nc1c(O)ccc2ccccc12)c1ccccc1 | 16µM* | ? | nt | ? | 3% | -15
O=C(c1cccc(F)c1F)N1CCOc2ccc(CN3CCC(Oc4cccnc4)CC3)cc2C1 | ? | nt | nt | -14%[9.04 µM] | nt | nt
COc1cc(NC(=O)Nc2ccccc2)c(OC)cc1NC(=O)CN1CCCCC1 | ? | ? | 12% | ? | ? | -10
CCOc1ccc(S(=O)(=O)NCCC(=O)N(C)CC(=O)Nc2ccc(N3CCOCC3)cc2)cc1 | ? | 3% | 5% | -6% | -6% | -15
Cc1ccc2c(c1)cc(C(=O)Nc1ccc(F)cc1F)n2C | 7.3µM* | nt | nt | ? | nt | nt
O=C(Nc1ccccc1C(=O)NCc1ccccc1)c1ccccc1Br | ? | 9% | 5% | 23µM* | -3% | -4
CC(C)NC(=O)N1c2ccccc2Sc2ccccc21 | ? | ? | -2% | ? | ? | -6
NC(=O)CC(NC(=O)c1ccccc1)c1ccc(NCc2ccc(F)cc2)c([N+](=O)[O-])c1 (centres undefined) | ? | 9% | 0% | 18µM* | -8%[9.22 µM] | ?
Cc1ccc(NC(=O)Cn2c(=O)n(CCC(=O)N3CCc4ccccc4C3)c(=O)c3ccccc32)c(C)c1 | 23µM* | nt | nt | 21µM* | nt | nt
Cc1cc(C)n2c(NC3CCCCC3)c(CC(C)C)nc2n1 | 18µM* | nt | nt | ? | nt | 0
O=C(CS(=O)(=O)c1ccccc1)c1ccc2c(c1)OCCO2 | 18µM* | -3% | -16% | 15µM* | -1% | -4
Cc1nc(SCC(=O)N(CC(C)C)C2CCS(=O)(=O)C2)c(C#N)c(C)c1C (centres undefined) | -7% | -2% | 0% | -25% | -8% | 3
CCCCN1C(=N)N([C@@H](C)CN2CCC[C@H]2CN2C(N)=NC[C@@H]2Cc2ccccc2)C[C@H]1Cc1ccccc1 | ? | -15% | 3% | ? | -12% | ?
Oc1ccc(Nc2ccc3ccccc3c2)cc1 | 23µM* | ? | nt | 18µM* | 23% | ?
SMILES | DT40 TDP1 no CPT | MCF10A rerep | Chronic BCR inh | TDP1 cell CPT | SW480 rereplic | IL1B secr inh
O=C(CCNS(=O)(=O)c1ccc(Br)cc1)NNC(=O)C1COc2ccccc2O1 (centres undefined) | -18% | 16% | 2% | -26% | -7% | -7
CCCCC(OC(=O)CN1C(=O)COc2ccccc21)C(=O)NC1CCCCC1 (centres undefined) | 16µM* | -14% | ? | -1% | -7% | -3
COc1ccc(-c2nc3cnc(OC)nc3n(CCc3ccccc3)c2=O)cc1 | 7% | nt | nt | -11% | nt | nt
Cc1nn(-c2ccccc2)c(Cl)c1/C=C1\SC(=S)N(CCCCCC(=O)O)C1=O | -7% | 12µM* | -14% | -1% | -2% | 11
O=[N+]([O-])c1cccc(-c2nc(NCc3ccccc3)c3ccccc3n2)c1 | ? | -2% | 4% | ? | -327% | 19
COc1cc(OC)cc(-c2sc3ccc(OC)cc3c2C#CCO)c1 | 21µM* | 25% | ? | ? | 1% | -18
Cc1ccc(-c2cc3c(N4CCN(c5cc(C)ccc5C)CC4)nccn3n2)cc1 | 21µM* | nt | nt | 23µM* | nt | nt
CN(C)c1ccc(C=O)c(F)c1 | -3% | nt | nt | 17% | nt | nt
Cc1cc(C)cc(N2CCN(C(=O)N3CCOCC3)CC2)c1 | -13% | -3% | 1% | -10% | 1% | 8
CCn1c(SC(C)C(=O)NCc2ccco2)nnc1-c1ccccc1 (centres undefined) | -23% | nt | nt | 3% | nt | nt
N#CC1=C(N)Oc2n[nH]c(-c3cccs3)c2C1C1CCCCC1 (centres undefined) | ? | ? | ? | ? | -5% | -98*
O=C(c1ccc(N2C(=O)CCC2=O)cc1)N1CCCSC1=Nc1ccccc1 | ? | nt | nt | -8% | nt | 27
CCOc1ccc(-n2c(SCC(=O)Nc3ccc(CC)cc3)nc3n[nH]c(C)c3c2=N)cc1 | 21µM* | 13% | ? | ? | 41% | -29
CC1=C(C(=O)Nc2ccc(C)cc2C)C(c2ccc[nH]2)n2ncnc2N1 (centres undefined) | 0% | nt | nt | 4% | nt | nt

Source: PubChem BioAssay (National Center for Advancing Translational Sciences (NCATS))
